In PubChem BioAssay (NCI):
The panel holds about 83,000 compounds, 20% with a hit somewhere; the sample as a whole holds those more often.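 The endpoint reported here, percent growth, reads 100 for growth as untreated, 0 for no net growth and -100 for all cells dead.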 Unmarked numbers belong to inactive results. Activity calls are given as the source filed them. Rule for the calls: active = growth percent below 10; inactive = the rest.

Legend:
Assay in all cases: NCI-60 one-dose screen, 48 h (100 = growth as untreated, 0 = no growth, -100 = all killed)
Conditions in all cases: 10 µM unless noted
SK-MEL-2 melanoma = test system: SK-MEL-2 melanoma
EKVX NSCLC = test system: EKVX NSCLC
SN12C renal = test system: SN12C renal
UO-31 renal = test system: UO-31 renal
TK-10 renal = test system: TK-10 renal
ACHN renal = test system: ACHN renal
CAKI-1 renal = test system: CAKI-1 renal
A498 renal = test system: A498 renal
CCRF-CEM leukemia = test system: CCRF-CEM leukemia
MOLT-4 leukemia = test system: MOLT-4 leukemia
SR leukemia = test system: SR leukemia
RPMI-8226 leukemia = test system: RPMI-8226 leukemia
OVCAR-8 ovarian = test system: OVCAR-8 ovarian
OVCAR-5 ovarian = test system: OVCAR-5 ovarian
OVCAR-4 ovarian = test system: OVCAR-4 ovarian
SK-OV-3 ovarian = test system: SK-OV-3 ovarian
IGROV1 ovarian = test system: IGROV1 ovarian
OVCAR-3 ovarian = test system: OVCAR-3 ovarian
HS 578T breast = test system: HS 578T breast
NCI/ADR-RES ovarian = test system: NCI/ADR-RES ovarian

Row | Structure (SMILES) | growth (SK-MEL-2 melanoma) | growth (EKVX NSCLC) | growth (SN12C renal) | growth (UO-31 renal) | growth (TK-10 renal) | growth (ACHN renal) | growth (CAKI-1 renal) | growth (A498 renal) | growth (CCRF-CEM leukemia) | growth (MOLT-4 leukemia) | growth (SR leukemia) | growth (RPMI-8226 leukemia) | growth (OVCAR-8 ovarian) | growth (OVCAR-5 ovarian) | growth (OVCAR-4 ovarian) | growth (SK-OV-3 ovarian) | growth (IGROV1 ovarian) | growth (OVCAR-3 ovarian) | growth (HS 578T breast) | growth (NCI/ADR-RES ovarian)
1 | CCOC(=O)/C=C/c1cccc2c1C(=O)NC(C)(c1cc3cc(Cl)ccc3oc1=O)N2 (stereo not given) | 7.1% (active) | 31.8% | 31.5% | 11.7% | 46.2% | 10% | 10.5% | 30.3% | 37.4% | 4.75% (active) | 1.88% (active) | 17.7% | 39.1% | 50.4% | 36.7% | -0.634% (active) | 13% | 34.4% | 41% | 22.7%
2 | CN(C)CCOc1ccc(C(=O)C2[C@H](c3ccc(Cl)cc3)[C@@H](c3ccccc3)NC23C(=O)Nc2ccc(Br)cc23)cc1 (stereo not given in full) | 54.1% | 12.3% | 7.21% (active) | 32.8% | 90.2% | -27.9% (active) | 18.5% | 96% | 43.9% | -52.3% (active) | -36.4% (active) | -30.8% (active) | -61.8% (active) | 36.4% | 33.9% | 96% | 29.1% | -4.55% (active) | 58.7% | 23%
3 | Cn1cc(-c2cc(N)n3nc(-c4cn(C)c5ccc(Cl)cc45)cc3n2)c2ccccc21 | 114% | 104% | 108% | 107% | 79.3% | 100% | 95.4% | 101% | 115% | 104% | 99.7% | 109% | 104% | 108% | 111% | 105% | 111% | 122% | 113% | 105%
4 | O=C(CSc1nc2ccccc2c(=O)[nH]1)NCCN1CCCCC1 | 92.5% | 93.7% | 96.4% | 78.6% | 94.9% | 103% | 82.4% | 105% | 98.5% | 103% | 90.9% | 100% | 97.7% | 94.2% | 98.8% | 107% | 104% | 105% | 94.1% | 102%
5 | CC1(C)CC[C@]2(C(=O)O)CC[C@]3(C)C(=CCC4[C@@]5(C)C[C@@H](O)[C@@H]6OC(c7ccco7)OC[C@@]6(C)C5CC[C@]43C)C2C1 (stereo not given in full) | -23.4% (active) | 22.8% | 20% | 22.7% | 29.2% | 7.44% (active) | 33.1% | 62.4% | 21.7% | 21% | 18.2% | 15% | 26.9% | 65.4% | 47.9% | 75.6% | 31.6% | 20.5% | 31.2% | 35.6%
6 | COC(=O)/C=C/c1cccc2c1C(=O)NC(C)(c1cc3cc4ccccc4cc3oc1=O)N2 (stereo not given) | 79.4% | 67.5% | 35.1% | 65.4% | 99.7% | 40.1% | 61.9% | 90.6% | 53% | 58.7% | 28% | 40.2% | 54.3% | 63.3% | 5.78% (active) | 95.6% | 65.2% | 32% | 29.5% | 35.2%
7 | O=C(Cn1c(/C=C/c2ccccc2)nc2ccccc2c1=O)Nc1ccccc1 | 94.7% | 124% | 31% | 24.7% | 75.6% | 1.89% (active) | 8.48% (active) | -29.9% (active) | 71.4% | 73% | 80.3% | 90.2% | 44.4% | 96.1% | -0.268% (active) | 61.4% | 107% | 78.3% | 82.5% | 57.9%
8 | COc1ccc(C(=O)/C=C/c2ccc(OC)c(OCc3ccccc3)c2)cc1OC | 55.8% | 25.2% | 7.92% (active) | 19.3% | 20.5% | 21.8% | 39.4% | 108% | 12.9% | 8.07% (active) | 14.4% | 7.98% (active) | -7.56% (active) | 31.4% | 30.1% | 24.7% | 22.2% | 16.3% | 18.7% | -4.74% (active)
9 | CC(=O)c1c(N)c(C#N)cn1-c1ccc(Cl)cc1Cl | 90.4% | 93.8% | 100% | 68.4% | 160% | 102% | 97.1% | 112% | 99.3% | 102% | 90.8% | 105% | 98.2% | 100% | 106% | 89.1% | 96.5% | 120% | 110% | 108%
10 | O=c1oc2ccccc2cc1-c1csc(N2N=C(c3ccccc3)CC2c2ccc(N3CCOCC3)cc2)n1 (stereo not given) | 101% | 96.1% | 107% | 73.8% | 159% | 99.2% | 90.6% | 153% | 96.6% | 95.9% | 94.5% | 102% | 104% | 132% | 105% | 69.9% | 123% | 117% | 105% | 105%
11 | C=C1CC[C@@H]2[C@]3(C)COC(c4cn[nH]c4-c4ccc(F)cc4)O[C@@H]3CC[C@@]2(C)[C@@H]1C/C=C1/C(=O)OCC1O (stereo not given in full) | -39% (active) | -6.56% (active) | -51.4% (active) | -80.4% (active) | -19.1% (active) | -80.3% (active) | 1.51% (active) | 146% | -3.97% (active) | 1.15% (active) | 9.73% (active) | 0.899% (active) | 1.2% (active) | -42.2% (active) | 32.9% | 46.6% | -31.1% (active) | -68.6% (active) | 44.8% | -45.6% (active)
12 | CC1(C)CC[C@]2(C(=O)O)CC[C@]3(C)C(=CCC4[C@@]5(C)C[C@@H](O)[C@@H]6OC(c7ccccc7F)OC[C@@]6(C)C5CC[C@]43C)C2C1 (stereo not given in full) | -14.8% (active) | 13.8% | 3.09% (active) | 4% (active) | 7.15% (active) | 4.14% (active) | 9.12% (active) | 31% | 17% | 2.87% (active) | 7.37% (active) | 10% | 12% | 28.2% | 30.7% | 12.7% | 20% | -11% (active) | 21.6% | 6.19% (active)
13 | CCOC(=O)C1=C(N)N(c2ccccc2)C2=C(C(=O)CC(C)(C)C2)C1c1ccc([N+](=O)[O-])cc1 (stereo not given) | 97.2% | 86.4% | 98.4% | 95.7% | 113% | 87.9% | 68.4% | 114% | 89.1% | 78.3% | 66.4% | 82.6% | 103% | 101% | 97.3% | 105% | 108% | 121% | 100% | 98.2%
14 | COc1ccc(-c2c(Nn3cnnn3)no[n+]2[O-])cc1 | 82.5% | 53.7% | 33.3% | 20.8% | 62.5% | 34.1% | 25.7% | 63.9% | 40.6% | 27.9% | 38.7% | 42% | 46.4% | 85.6% | 53.4% | 91.1% | 19.8% | 46.5% | 50% | 54.9%
15 | COc1cc2oc(-c3cccc(C(=O)Nc4ccc(Cl)cc4)c3)cc(=O)c2c(OCC(=O)N[C@@H](Cc2ccccc2)C(=O)O)c1OC | 116% | 107% | 105% | 90.8% | 134% | 97.2% | 91.2% | 102% | 98.9% | 110% | 104% | 101% | 106% | 101% | 104% | 138% | 98% | 117% | 108% | 104%
